Rows were chosen to be rich in hits. Some 6.1% of all compounds tested hit in one or more screens of this group.
M1 agonist: activates the M1 muscarinic receptor. CHO-M1 cells, Fluo-4 calcium fluorescence, agonist mode; stronger effect = higher value. B-score at 10 µM. actives 3% (n = 64,000);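 active = fluorescence rise, raw or as B-score row- and column-corrected plate score, outside the 99.7% band of its plate's samples, either direction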
Cdc25B block: inhibitors of human Cdc25B phosphatase; P30305; recombinant Cdc25B, OMFP fluorescence Ex485/Em525; inhibition, %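 (compounds tested at 10 µM final in the well)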; actives 0.1% (n = 65,000); AID 368; in the data active = inhibition above about 50%
DUSP1 inh: inhibitors of human MKP-1 phosphatase; P28562; inhibition, %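 (compounds tested at a single concentration somewhere between 10 and 100 µM)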; actives 0.15% (n = 65,000); recombinant MKP-1, OMFP hydrolysis fluorescence;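 active = inhibition above about 50%, limit read from the data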;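 also: 0% = DMSO max control wells and 100% = wells with enzyme stopped by NaOH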
Target sequence (P28562 whole entry, looked up): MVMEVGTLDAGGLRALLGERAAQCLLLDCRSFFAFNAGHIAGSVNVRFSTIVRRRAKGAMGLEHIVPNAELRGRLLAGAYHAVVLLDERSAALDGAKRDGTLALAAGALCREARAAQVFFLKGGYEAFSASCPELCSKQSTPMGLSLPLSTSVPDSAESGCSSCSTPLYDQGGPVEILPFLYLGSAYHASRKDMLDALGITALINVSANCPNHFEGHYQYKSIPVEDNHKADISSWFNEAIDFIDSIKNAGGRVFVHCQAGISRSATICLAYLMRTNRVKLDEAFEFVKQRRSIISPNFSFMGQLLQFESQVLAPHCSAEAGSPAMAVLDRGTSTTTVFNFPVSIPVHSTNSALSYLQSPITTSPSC
Hsp90 block: displaces geldanamycin probe from tumor Hsp90; P07900; NCI-N417 lysate Hsp90, Cy3B-geldanamycin FP displacement; inhibition, % at 30 µM; actives 0.35% (n = 64,000); AID 429;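 active = inhibition above 50%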;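 also: 0% = tracer plus lysate wells and 100% = tracer alone without lysate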
MMP13 inh: MMP13 (human) collagenase inhibition; MMP-13 fTHP FRET cleavage, Mca fluorescence; actives 0.07% (n = 65,000); inhibition, % at 4 µM; P45452; AID 570;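 active = inhibition above the mean of compound-free control plate wells plus 3 SD, cut at about 14% in these data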;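 also: 0% = DMSO wells and 100% = wells with reference MMP-13 inhibitor after basal subtraction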
M1 antag: antagonists of rat M1 muscarinic receptor; P08482; B-score at 10 µM; CHO-M1 cells, Fluo-4 calcium, ACh EC80 antagonist mode; stronger effect = lower value; actives 3.4% (n = 64,000);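 active = calcium fluorescence response, raw or row-and-column corrected B-score, differing from the plate sample mean either way at a set confidence level, mostly lower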
M1 antag confirm: M1 muscarinic receptor (rat) antagonism, confirmed | actives 43% (n = 1,700) | AID 677 | calcium response (max-min fluorescence) at 10 µM | CHO-M1 cells, Fluo-4 calcium, ACh EC80 antagonism; stronger effect = lower value | shares compounds with M1 antag;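 active = calcium response below the same-plate mean of wells given acetylcholine alone at its 80%-effect dose, minus 3 SD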;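 also: raw fluorescence intensity difference in arbitrary instrument units and not normalized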
mGluR4 antag: mGluR4 (human) activity, M1 antagonist secondary assay. shares compounds with M1 antag. CHO-mGluR4 calcium flux, Fluo-4 fluorescence, glutamate EC80; stronger effect = lower value. fluorescence response (max-min) at 10 µM. actives 0.9% (n = 1,700). AID 678;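 active = fluorescence response below the plate's average for near-maximal glutamate wells, less 3 SD of those wells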;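 also: raw unnormalized fluorescence span taken in the window right after glutamate addition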
An asterisk follows results filed as active; · = no result given.

SMILES	M1 agonist	Cdc25B block	DUSP1 inh	Hsp90 block	MMP13 inh	M1 antag	M1 antag confirm	mGluR4 antag
CC(=O)N1CCC2(CC1)C(C#N)=C(N)Oc1n[nH]c(C)c12	0.44	-9	7	·	2	0.25	·	·
O=C(NCc1ccncc1)c1cccc(Cn2cc(Br)cn2)c1	-1.2	-28	-5	-3	-2	-10*	88*	205
O=C(OCCN1CCCCC1)c1ccc(O)cc1	-0.032	-4	8	-1	-2	-0.56	·	·
O=c1c2ccccc2[nH]c(=S)n1CCN1CCN(Cc2ccccc2)CC1	-0.26	-4	-9	2	-1	-4.2*	508*	176
CCOC(=O)c1ccccc1NC1c2ccccc2C(=O)N1C1CCN(C(=O)OCC)CC1 (configuration not stated)	0.51	0	16	-1	-38	-1.6*	384*	237
Cc1ccc(-n2nnc3c(SCC(=O)NCC4CCCO4)ncnc32)cc1 (configuration not stated)	1.5	-3	16	3	5	-2.4*	569	247
Cc1ccc(Cn2c(SCCN3CCOCC3)nc3c2c(=O)n(C)c(=O)n3C)cc1	0.22	-17	5	·	2	-0.46	·	·
Cn1cnnc1SCc1ccc(C(=O)n2ncc(C#N)c2N)cc1	1.5	-4	5	0	2	-3.6*	606	230
CC1CN(S(=O)(=O)c2cccc(-c3cn4ccccc4n3)c2)CC(C)O1 (configuration not stated)	-0.55	-4	-5	-7	-10	-0.5	·	·
CN(C)CC(C(=O)c1ccccc1)c1ccccc1 (configuration not stated)	0.65	-8	-14	0	0	-1.6	·	·
Cc1ccc2c(c1)NC(=O)C(CC(=O)NCCN(CC(C)C)CC(C)C)O2 (configuration not stated)	0.82	-20	-8	-2	3	-5.6*	305*	248
Cc1cccc(NC(=O)Cn2cnc3ccc(S(=O)(=O)N4CCC(C)CC4)cc3c2=O)n1	·	-7	42	-7	0	·	·	·
c1cc2c3c(cccc3c1)C(N1CCCCC1)=N2	1.3	-5	-1	0	-8	-6.8*	224*	247
Cc1ccc(S(=O)(=O)N2CC(=NO)C2)cc1	0.00028	1	-26	0	-1	0.2	·	·
Cc1ccccc1N(CC(=O)NCCc1ccccc1)C(=O)c1ccc(N2CCCC2)nc1	-0.95	-14	-16	-2	-1	-4.6*	667	241
Cc1ccc(NC(=O)CC2Oc3ccc(C)cc3NC2=O)cc1 (configuration not stated)	-0.8	-3	-6	-4	6	0.016	·	·
Nn1c(COc2cccc(Br)c2)nnc1SCC(=O)N1CCc2ccccc2C1	1.1	-10	13	·	-4	0.4	·	·
CCc1oc2ccccc2c1C(=O)CCN1CCCCC1	0.19	-12	19	-1	-1	-7.1*	196*	235
S=c1[nH]nc(Cc2ccccc2)n1Cc1ccco1	0.77	4	2	-1	3	-13*	52*	240
C=CCn1c(SCCN2CCCCC2)nc2c1c(=O)[nH]c(=O)n2C	0.032	5	0	-1	7	-2.7*	468	203
CCCCOc1ccc(NC2=NC3(CCCC3)N=C(N)N2)cc1	0.22	0	0	-1	2	-3*	477*	226
COc1ccc(N2CCN(S(=O)(=O)c3ccc(Br)s3)CC2)cc1	0.17	-1	1	1	-2	-18*	675	251
COc1ccc(C2(C)NC(=O)N(Cc3cc(Cl)cc4c3OCOC4)C2=O)cc1OC (configuration not stated)	0.63	-10	5	1	3	0.1	·	·
Oc1ccccc1-c1nc(NCCN2CCOCC2)c2ccccc2n1	6.9	13	-7	0	0	-2.8*	614	157
COc1ccc(NCc2nnc(SCC#N)n2-c2ccccc2OC)cc1	0.48	-5	-13	-4	-2	1.9	·	·

High-throughput results deposited in PubChem by several laboratories.
